Screens (PubChem BioAssay)
Most compounds without a hit are left out; they make up all but 19% or so of the library.
TDP1 block: inhibitors of human tyrosyl-DNA phosphodiesterase TDP1 | Q9NUW8 | recombinant TDP1, AlphaScreen DNA substrate cleavage | Potency, µM (series often up to 130 µM), without a hit: top-dose activity change, negative = inhibition, most hits filed as inhibitors | 350,000 compounds, 0.28% hits; note: potency is the fitted concentration of half-maximal effect; % is set by controls: 0 for no effect and ±100 for the full control effect; nearly all actives have a fitted effect of over 40% in size
Target sequence (Q9NUW8 whole entry, looked up): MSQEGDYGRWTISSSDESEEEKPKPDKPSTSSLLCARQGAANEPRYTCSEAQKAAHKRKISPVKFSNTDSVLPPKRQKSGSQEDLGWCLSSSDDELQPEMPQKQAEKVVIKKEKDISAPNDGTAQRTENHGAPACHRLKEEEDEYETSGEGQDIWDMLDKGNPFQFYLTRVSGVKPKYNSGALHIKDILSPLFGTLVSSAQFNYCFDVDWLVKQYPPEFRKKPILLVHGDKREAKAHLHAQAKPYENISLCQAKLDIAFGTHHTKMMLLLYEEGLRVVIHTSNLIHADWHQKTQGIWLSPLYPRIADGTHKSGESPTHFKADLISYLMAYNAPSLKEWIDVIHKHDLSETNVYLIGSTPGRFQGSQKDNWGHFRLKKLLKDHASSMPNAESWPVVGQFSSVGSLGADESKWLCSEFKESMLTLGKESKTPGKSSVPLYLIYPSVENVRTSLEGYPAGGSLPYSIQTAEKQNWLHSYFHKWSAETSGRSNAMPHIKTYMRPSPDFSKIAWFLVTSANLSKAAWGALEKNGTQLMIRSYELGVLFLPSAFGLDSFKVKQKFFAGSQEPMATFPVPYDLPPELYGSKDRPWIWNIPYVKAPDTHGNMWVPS
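E. coli-derived human Tdp1, 1 nM final. Cpd preinc 15 min RT; substrate 15 nM final, 5 min RT; AS bead mix 10 ug/ml final, 10 min RT. Signal loss = tyrosine-FITC cleavage. No-enzyme wells = max signal.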
HepG2 viability: kills HepG2 cells in TGF-b inhibitor counter-screen. 410,000 compounds, 0.76% hits. AID 588856. Potency, µM (titrated, usually from 46.1 µM), for inactives: at the highest dose activity change, negative = cytotoxicity, hits mostly cytotoxic. HepG2 CAGA-GFP viability, ATP luminescence, 18 h; note: potency is the fitted concentration of half-maximal effect
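HepG2 CAGA-GFP cells (1000/well, DMEM with 1% FBS) received compound, then TGF-beta at 500 pg/mL final, and were incubated 18 hours at 37 degrees C. Viability was read by CellTiter-Glo luminescence. Media-only wells were set as complete cell-killing and DMSO as no toxicity.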
TDP1 cell CPT: DT40-hTDP1 cell growth loss with CPT; chicken DT40 Tdp1-/-;hTDP1 cells + 20 nM CPT, ATP luminescence, 48 h; Potency, µM (titrated, usually from 46.2 µM), for inactives: top-dose activity change, negative = growth inhibition, usual class: inhibitors; 420,000 compounds, 12% hits; note: potency is the fitted concentration of half-maximal effect; % is set by controls: 0 for no effect and ±100 for the full control effect; nearly all actives have a fitted effect of over 55% in size
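Chicken DT40 Tdp1-/- cells stably complemented with human TDP1 were seeded at 400 cells/well in medium containing 20 nM camptothecin, exposed to pin-transferred compounds, and grown at 37 °C for at least 48 hr. Viability was read as ATP luminescence.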
TDP1 cell noCPT: qHTS for Inhibitors of human tyrosyl-DNA phosphodiesterase 1 (TDP1): qHTS in cells in absence of CPT. Potency, µM (doses to about 46.2 µM), without a hit: at the top dose activity change, negative = growth inhibition, usual class: inhibitors. 420,000 compounds, 15% hits. DT40 Tdp1-/- hTDP1 cells, no CPT, ATP luminescence, 48 h; note: potency is the fitted concentration of half-maximal effect; % is set by controls: 0 for no effect and ±100 for the full control effect; nearly all actives have a fitted effect of over 55% in size
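Stably hTDP1-transfected Tdp1-null chicken DT40 cells were treated with library compounds minus camptothecin and grown for at least 48 hr at 37 °C, after which cellular ATP was quantified by luminescence.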
IL1B secr inh: blocks inflammasome-driven IL-1 beta release; THP-1 LPS/ATP IL-1B secretion, AlphaLISA, 16 h; active compounds read low; activity change, % at 57.5 µM; 360,000 compounds, 4.7% hits; AID 743279; in the data active = activity change below about -50%; inconclusive = mostly about -30% to -49%; note: % is set by controls: 0 for no effect and ±100 for the full control effect
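Secreted IL-1B measured by AlphaLISA bead assay after 16 h compound exposure of THP-1 cells; compounds (final up to 57.5 uM) added 1 h before LPS (250 ng/mL) and ATP (1.25 mM) stimulation; lower signal means less secretion.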
TGFb SMAD3 inh: inhibitors of TGF-b signaling; Potency, µM (top dose mostly 46.1 µM), for the others: at the top dose activity, negative = inhibition, hits mostly inhibitors; AID 588855; HepG2 CAGA-GFP TGF-b/SMAD3 reporter, GFP fluorescence, 18 h; TGF-beta stimulated, 500 pg/mL final; 410,000 compounds, 1.2% hits; note: potency is the fitted concentration of half-maximal effect; % is set by controls: 0 for no effect and ±100 for the full control effect; nearly all actives have a fitted effect of over 65% in size
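HEPG2 CAGA-GFP, 1000 cells/well; 2 h settle, 37 C; cpd via pin tool; TGF-b 500 pg/mL final; 18 h, 37 C; GFP imaging ex488/em500-530; %Activity normalised to -TGF-b and +DMSO controls; CRC fit, curve class.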
Starred values were filed as active, the others as inactive; ? = inconclusive; . = no result given; [ ] = another dose, or the depositor's remark. Unless noted, calls come from the whole dose curve; as a rule, active = well fitted curve in the direction sought with a large enough effect; inconclusive = small, poorly fitted or top-dose-only effect, or another doubt; inactive = no such curve, though single readings can be large; an effect the other way counts as inactive or inconclusive.

SMILES	TDP1 block	HepG2 viability	TDP1 cell CPT	TDP1 cell noCPT	IL1B secr inh	TGFb SMAD3 inh
CCn1c(=O)cc(SCC(=O)Nc2cc(Cl)ccc2OC)c2ccccc21	3%	-34%	?	16µM*	.	?
CCOc1ccc(NC2c3ccccc3C(=O)N2Cc2ccc3c(c2)OCO3)cc1 (configuration not stated)	10%	-48%	?	16µM*	-27	-23%
Cc1cc(C)c(C(=O)Cn2cnc3cc([N+](=O)[O-])ccc3c2=O)cc1C	4%	12%	?	18µM*	2	-15%
CCn1c2ccccc2c2cc(/C=N/n3c(-c4cc(C)[nH]n4)n[nH]c3=S)ccc21	11%	-36%	21µM*	?	31	?
O=C(CNC(=O)c1ccco1)N/N=C/c1ccc(C(=O)O)cc1	0%[0.0935 µM]	-14%	3%	-10%	11	-5%
Cc1ccc(C)c(N2CCN(C(=O)c3ccc(-c4nc(COc5ccccc5)c(C)o4)cc3)CC2)c1	6%	-24%	23µM*	15µM*	.	1%
O=C(N/N=C/c1ccc[nH]1)c1ccccc1O	0%	1%	26%	-10%	-1	-27%
CC(=O)NC(C)(c1ccccc1)c1nc(-c2ccc(F)c(Cl)c2)cs1 (configuration not stated)	.	-28%	15µM*	23µM*	-13	-8%
CSc1ncccc1C(=O)Nc1cccc(S(=O)(=O)N2CCCCCC2)c1	-2%	-70%	?	29µM*	-23	?
O=C(Nc1ccccc1)c1c(F)c(F)c(F)c(F)c1F	1%	-1%	-3%	-7%	-4	-1%
C[C@]12C=CC(=O)C=C1CC[C@@H]1[C@H]3C[C@@H](O)[C@](O)(C(=O)CO)[C@@]3(C)C[C@H](O)[C@]12F	7%[56.1 µM]	.	.	.	.	.
COCCNc1ncnc2c1cnn2Cc1ccccc1Cl	.	-18%	?	18µM*	2	2%
O=C(c1ccccc1)c1ccc(OCC(O)CN2CCOCC2)cc1 (configuration not stated)	.	-12%	-6%	-23%	-4	17%
CCOc1ccc(-n2c(SCC(=O)c3ccccc3)nc3c([nH]c4ccccc43)c2=O)cc1	4%	1%	?	?	.	13%
O=C(CN1CCOCC1)Nc1ccc(-c2nc3ccccc3[nH]2)cc1	-1%	-22%	-12%	-1%	2	-4%
O=C(COc1cccc2ccccc12)N1c2ccccc2CCc2ccccc21	3%	-3%	?	18µM*	?	?
O=C(N=C1N=C2C=CC(Br)=CN2Cc2ccccc21)c1ccc([N+](=O)[O-])cc1[N+](=O)[O-]	5%	-12%	-16%	?	24	-20%
CCc1ccccc1NC(=O)CSc1ncc2c(n1)-c1ccccc1N(C)S2(=O)=O	3%	8%	?	?	.	19%
c1ccc2cc(CNCc3cccc4ccccc34)ccc2c1	-4%	-30%	?	?	?	?
CCCCCCOC(=O)CC1CC(C(C)=O)C1(C)C (configuration not stated)	.	2%	0%	?	-4	7%
O=C(NCCCN1CCOCC1)c1ccc2c(c1)N(Cc1ccc(Cl)cc1)C(=O)c1ccccc1S2=O (configuration not stated)	7%	5%	?	?	-16	?
COc1ccc(NS(=O)(=O)c2ccc3[nH]c4c(c3c2)CCCC4)cc1OC	9%	-26%	13µM*	15µM*	.	?
CCOc1ccc(CCNC(=O)c2cn(CC)c3ccc(S(=O)(=O)N4CCc5ccccc5C4)cc3c2=O)cc1OCC	5%	-5%	18µM*	12µM*	.	?
CCOc1ccc(OCCC(=O)OCC(=O)Nc2cccc(S(=O)(=O)N3CCCCC3)c2)cc1	.	-16%	?	?	17	-23%
COCCC(=O)N1CCC(Oc2ccc(C(=O)N3CCCCC3COC)cc2)CC1 (configuration not stated)	1%	4%	-9%	17%	12	0%
SMILES	TDP1 block	HepG2 viability	TDP1 cell CPT	TDP1 cell noCPT	IL1B secr inh	TGFb SMAD3 inh
NS(=O)(=O)c1ccc(NC(=O)c2ccc3c(c2)CCN3S(=O)(=O)c2ccccc2)cc1	-2%	-2%	23µM*	10µM*	-4	-10%
Cc1ccc(C(=O)NNC(=O)c2ccccc2O)cc1S(=O)(=O)N1CCCCC1	0%	0%	16µM*	?	38	-13%
O=C(COC(=O)Cc1ccc(Cl)cc1)NCc1ccco1	11µM*	24%	-1%	0%	10	-1%
COc1ccc(S(=O)(=O)N2CCOCC2)cc1NC(=O)c1c(-c2ccccc2)noc1C	3%	-15%	3%	-22%	-19	-21%
Cc1cc(=O)oc2cc(OCc3ccc(C(=O)OCC(=O)N(C)C4CCS(=O)(=O)C4)cc3)ccc12 (configuration not stated)	-5%	3%	-2%	3%	2	3%
COc1ccc2c(c1)c1c(c(=O)n(-c3ccccc3C)c(=O)n1CC(=O)Nc1c(C)cccc1C)n2C	0%	3%	7.3µM*	9.2µM*	.	-15%
CCOC(=O)CC(NC(=O)CCS(=O)(=O)c1ccc2c(c1)n(C)c(=O)c(=O)n2C)c1ccc(C)cc1 (configuration not stated)	2%	8%	-8%	0%	0	-2%
O=C(C1CCN(S(=O)(=O)c2cccs2)CC1)N1CCN(c2ccccc2O)CC1	1%	-5%	15µM*	?	-27	-1%
O=C(COc1cccc(Br)c1)Nc1ccc(Cl)c(S(=O)(=O)N2CCOCC2)c1	0%	-2%	21µM*	16µM*	?	-19%
COC(=O)c1cc2oc(C)cc2n1CC(=O)Nc1ccc(OC)c(OC)c1	3%	-1%	-2%	0%	.	-4%
Cc1ccc(-n2nc(C(=O)N3CCN(c4ccccc4)CC3)c(=O)n(C)c2=O)cc1	7%	-2%	-9%	-17%	.	-25%
COc1ccc(-c2csc3ncnc(N4CCN(c5ccccc5OC)CC4)c23)cc1	3%[0.0935 µM]	-1%	?	18µM*	?	?
CC12CCC(O)CC1=CCC1C2CCC2(C)c3[nH]ncc3CC12 (configuration not stated)	.	-15%	-22%	-15%	25	?
CCCCCCCCOc1ccc(C2CC(=O)NC2=O)cc1 (configuration not stated)	.	-17%	-9%	-18%	-3	-15%
